# Measured values: PubChem BioAssay AID1671188 (National Center for Advancing Translational Sciences (NCATS), 2021)
# The whole screen tested about 100,000 compounds, of which about 250 (0.25%) were called active. Another 7% or so got no clear call; they are omitted. This is one part of a sample in which actives are shown more often than they occur. Calls follow the shape of the dose curve; as a rule, active = well fitted inhibition curve with a large enough effect; inconclusive = small, poorly fitted or top-dose-only effect; inactive = flat fitted curve, though single readings scatter.
# Target: Alanine aminotransferase 2 (Homo sapiens) (UniProt Q8TD30)
# Sequence (Q8TD30 whole entry, looked up): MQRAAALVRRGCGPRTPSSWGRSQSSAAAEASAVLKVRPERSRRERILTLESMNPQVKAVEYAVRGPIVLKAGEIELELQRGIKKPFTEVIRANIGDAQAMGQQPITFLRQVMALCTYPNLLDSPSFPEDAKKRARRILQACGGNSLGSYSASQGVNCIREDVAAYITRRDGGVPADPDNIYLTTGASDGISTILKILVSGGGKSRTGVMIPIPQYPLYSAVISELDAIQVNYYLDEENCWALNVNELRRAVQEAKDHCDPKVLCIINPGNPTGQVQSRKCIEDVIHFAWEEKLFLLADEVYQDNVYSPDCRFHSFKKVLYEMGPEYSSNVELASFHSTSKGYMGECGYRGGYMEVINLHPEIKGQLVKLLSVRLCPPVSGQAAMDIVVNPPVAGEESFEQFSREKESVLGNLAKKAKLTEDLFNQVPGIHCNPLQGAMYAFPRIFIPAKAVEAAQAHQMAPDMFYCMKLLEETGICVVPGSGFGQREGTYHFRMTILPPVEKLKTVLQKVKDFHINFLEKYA
# Test: Primary qHTS assay for inhibitors of Glutamate pyruvate transaminase 2 (GPT2); also: nearly all actives have a fitted effect of over 60% in size
# Conditions: Recombinant GPT2, coupled pyruvate oxidase/HRP Amplex Red fluorescence; series mostly up to 57.7 µM; activity change, negative = inhibition: at the top concentration
# Method: Assay Provider: Zhenghe John Wang Ph.D.
# Case Western Reserve University, Cleveland OH
# Glutamate pyruvate transaminase 2 (GPT2) catalyzes the reversible transamination of glutamate and pyruvate to provide a-ketoglutarate and alanine. We have optimized an assay for GPT2 enzymatic activity that couples pyruvate formation to detection of fluorescence using an established pyruvate oxidase/horseradish peroxidase / Amplex Red system.
# Screening conditions were 250uM a-KG, 2mM L-alanine, and 10ng/uL GPT2 in […] of solution; 10uL of Amplex reaction mix (outlined below) were added so that final concentrations of Amplex reagents in 50uL were 0.2mM ThPP, 0.2U/mL PO and HRP, and 50uM Amplex.
# NOTE: The volume of GPT2 in the system depends on the activity of it. The activity is different every batch. You need to test the activity before the assay. For full plate assay with automation, plate 20uL of GPT2 buffer to pin into, then add 10uL of GPT2 dilution followed immediately by 10uL of substrate dilution. 2 Columns of the plate were devoted to GPT2 buffer ([…] PH7.5, 0.0001% Tween) + 50uM AOA (known GPT2 inhibitor) to serve as a positive control. Complete the assay as normal. Amplex-red buffer: […] PH7.5, 1 mM EDTA, 1 mM MgCl2.
# 1. Combine a-KG and L-alanine at desired concentrations and incubate for at least 10 minutes at 37C. Stocks of L-alanine and a-KG are diluted in distilled water. However, the stocks were diluted in GPT2 buffer for the assay.
# 2. Prepare GPT2 dilution at the desired concentration in GPT2 buffer.
# 3. Plate 40uL of GPT2 dilution with 40uL of substrate dilution and let incubate for 30 minutes at room temperature.
# 4. Add 20uL of Amplex reaction mix prepared as follows: 1.5uL 200U/mL Horseradish Peroxidase, 200mM Thiamine Pyrophosphate, 200U/mL Pyruvate Oxidase; 7.5uL 10mM Amplex Red; 288uL Amplex Buffer.
# 5. Incubate for 30 minutes at room temperature in the dark, then image using AM_Amplex_Fluorescence on plate reader nearest the window.
# % is scaled to controls: 0 for no effect and ±100 for the full control effect.
SMILES,"activity change, negative = inhibition",outcome
CN1C[C@@H](C(=O)Nc2ccccc2)[C@H](C2CCNCC2)C1,–,inactive
Cc1cccc(-c2cccc(CN3CCC(NC(=O)Cc4ccc(F)cc4)CC3)c2)c1,-5.21% (inactive),–
O=C(NCc1ccc(Cl)nc1)c1c[nH]c2cccnc12,4.28% [at 88.5 µM] (inactive),–
CCc1cccc2c(C(CC(=O)NCC(C)C)c3cccc(OC)c3)c[nH]c12 (centres undefined),2.13% (inactive),–
CCOC(=O)C1CCN(C(=O)c2ccc3nnc(Cc4ccc(Cl)cc4)n3c2)CC1,4.47% (inactive),–
O=C(c1ccc(C(F)(F)F)s1)N1CCCN(c2nnc3ccccn23)CC1,-8.08% (inactive),–
COCCN1C(=O)N(CCc2ccccc2)C(=O)C12CCN(C/C=C/c1ccccc1)CC2,0.511% (inactive),–
O=C(NCCc1ccccn1)C1CCCN(c2nc(-c3ccccc3)nc3c2CCC3)C1 (centres undefined),–,inactive
c1ccc2c(c1)CNC1(CCN(Cc3cccc4ccccc34)CC1)CO2,–,inactive
CC[C@H]1CN(S(=O)(=O)c2ccc(OC)cc2)CC[C@H]1CC(=O)Nc1ccccc1,-8.11% [at 88.5 µM] (inactive),–
O=[S+]([O-])(c1cccs1)N1CCN(c2nccc(Nc3ccccc3F)n2)CC1,4.45% (inactive),–
COCCOc1ccnc(-c2noc([C@@H]3CCCN3Cc3ccc(Cl)cc3)n2)c1,–,inactive
COc1ccc(C(=O)N2C[C@@H](F)[C@@H](OCc3nc4ccc(C(F)(F)F)cc4[nH]3)C2)cc1,-4.76% (inactive),–
CN(C)C(=O)CCc1ccc2c(c1)CN(Cc1cn[nH]c1-c1ccc(F)cc1)CCO2,-9.05% (inactive),–
CN(CC1CCOCC1)C(=O)c1ccccc1,-2.97% (inactive),–
C=CCN(C)C(=O)C[C@@H]1c2nc(NC(=O)c3ccc(C(C)(C)C)cc3)sc2C[C@@H]2[C@](C)(CO)[C@H](O)CC[C@]21C,1.21% (inactive),–
COc1ccc(C(=O)N2CC[C@@H](CC(=O)O)[C@@H](CCN3C[C@@H]4C[C@H](C3)c3cccc(=O)n3C4)C2)cc1,-10.5% (inactive),–
O=C(CCc1nnn2c1CN(C(=O)NCc1ccc(F)cc1)CC2)N1CCOCC1,–,inactive
COc1ccc(C(=O)N2CCN(C(C(=O)O)c3cccc(O)c3)CC2)cc1 (centres undefined),-24.9% (inactive),–
CC(C)(O)CCc1ccc(C(=O)N2CCOc3ccc(Cl)cc3C2)cc1,-18.3% (inactive),–
COc1ccc(NC(=O)N2CCC(O)(c3csc(CN4CCc5ccccc5C4)n3)CC2)cc1,–,inactive
COc1cccc(NC(=O)O[C@@H]2CO[C@H]3[C@@H]2OC[C@@H]3Nc2nccc(-c3cccs3)n2)c1,-1.4% (inactive),–
CC(C)c1noc(-c2cn(C3CCN(C(=O)c4cccc(C#N)c4)C3)nn2)n1 (centres undefined),–,inactive
C=CCn1cc2c3c(cccc31)[C@H](CC(C)C)N[C@H](C(=O)NCC1CC1)C2,-3.39% [at 88.5 µM] (inactive),–
Cc1noc(C)c1[S+](=O)([O-])NC1CCN(Cc2ccc(-c3ccsc3)cc2)C1 (centres undefined),–,inactive

SMILES,"activity change, negative = inhibition",outcome
COc1ccc(-n2nc(C)c([C@H]3C=C[C@@H](OC(=O)Nc4cccc(F)c4)C3)c2C)cc1,-5.57% [at 88.5 µM] (inactive),–
COc1cccc(CN2C(=O)OC3(CCN(C(=O)C4CCC(OC)CC4)CC3)C2(C)c2cccnc2)c1 (centres undefined),-4.1% (inactive),–
Cc1nc(-c2c3n(c(=O)n(Cc4ccc(F)c(F)c4)c2=O)CCCC3)no1,-0.648% (inactive),–
COCCN1C(=O)CCC2(C(=O)NCc3cn[nH]c3C)CCCC=C12 (centres undefined),–,inactive
CN(Cc1cccnc1)C(=O)CC(c1ccccc1)c1ccc(Cl)cc1 (centres undefined),-5.94% (inactive),–
COc1ccccc1-c1ccc2c(C(=O)NCCc3ccc(Cl)cc3)nn(C)c2n1,-16.6% (inactive),–
Cn1cc(CN2CCOC[C@H]2c2ncc(-c3cccc(F)c3)[nH]2)c2ccccc21,-3.28% [at 88.5 µM] (inactive),–
O=C(NCCCc1ccccc1)c1n[nH]c2c1CN(C(=O)C1CC1)CC2,3.69% (inactive),–
Cn1cc(CN2CCCN(C(=O)c3ccco3)CC2)c(-c2ccc(C3CCCCC3)cc2)n1,–,inactive
CC(C)Cc1cc(CNc2nc(C(C)(C)C)nc3c2cnn3C)no1,-29.9% (inactive),–
Cc1cc(S(=O)(=O)NCC2CCOCC2)ccc1F,-5.6% (inactive),–
O=C1NC2(CCN(Cc3ccc(F)cc3)C2)OCc2ccccc21 (centres undefined),–,inactive
CN(C)CCNC(=O)c1cccnc1OC1CCNCC1,–,inactive
COc1cccc(-c2ccc(CN3CCCC3C(=O)NCc3ccccc3Cl)cc2)c1 (centres undefined),–,inactive
Cc1ccc(C(=O)Nc2ccc(C(O)[C@H]3COCC(=O)N3Cc3ccccc3F)cc2)cc1 (some centres undefined),–,inactive
O=C(NCc1ccc(Cl)nc1)c1cnn2ncccc12,–,inactive
COc1ccc(CN2CCN(c3nc4ccccc4o3)CC2CCO)cc1C (centres undefined),-2.15% [at 11.5 µM] (inactive),–
O=C1C[C@H]2CC[C@@H](CN1)N2C(=O)c1csc2nc(-c3ccccc3Cl)cn12,-4.63% (inactive),–
COC(=O)[C@@H]1CN(C(=O)c2cccnc2)CCN1C(C)=O,-50.5% [at 88.5 µM] (inactive),–
COC(=O)CNC(=O)C1CN(c2ccccc2)C(=O)N1 (centres undefined),–,inactive
O=C(Nc1ccccc1)N1CCCC(C(=O)N2CCCC(c3nc4ncccc4[nH]3)C2)C1 (centres undefined),-5.86% (inactive),–
O=C(C1COc2ccccc2O1)N1CCc2c(nc3cc(-c4ccccc4)[nH]n3c2=O)C1 (centres undefined),-6.07% (inactive),–
Cc1ccc(S(=O)(=O)N2CCCC(CCC(=O)NC3CCCCC3)C2)cc1 (centres undefined),1.92% (inactive),–
CC(C)(O)CCc1cccc(C(=O)NC2CCN(c3ncccc3C#N)CC2)c1,-5.56% (inactive),–
